Screening results from PubChem.
A selection: hits, their analogues and other compounds. The true share with any hit is near 4.3%.
SW480 rereplic: inducers of DNA re-replication in SW480 colon cancer cells; SW480 DNA re-replication, Hoechst DNA content imaging, 48 h; Potency, µM (highest dose often 46.1 µM), without a hit: top-dose re-replication activation, hits mostly activators; 1.8% of 340,000 active; further: potency means the concentration at half of the fitted maximal effect; % of control where 0% means no effect; nearly all actives have a fitted effect of over 55% in size
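Image-based DNA-content assay: after two days of treatment, nuclei were labelled with the DNA dye Hoechst and imaged, and hits were compounds raising the count of nuclei showing high fluorescence intensity.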
Giardia kill: kills Giardia lamblia | Giardia lamblia trophozoite viability | 0.15% of 340,000 active | activity change, % at 7.66 µM, hits read low; in the data active means activity change below about -80%; inconclusive means between about -30% and that limit;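 further: parasites exposed to compound for two days anaerobically before the ATP read; on the % scale 0 is the no-effect control and ±100 the full control effect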
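Compounds were tested on trophozoites seeded at 100 cells/well and held 48 hrs at 37 deg C anaerobically. An ATP-based luminescent kit measured the remaining live cells.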
uPA surface inh: inhibitors of cell surface uPA generation. cell surface uPA generation assay, qHTS. Potency, µM (doses to about 38.3 µM), for the others: top-dose activity change, negative = inhibition, actives largely listed as inhibitors. 0.31% of 330,000 active. AID 540303; active means well fitted inhibition curve with a large enough effect; inconclusive means small, poorly fitted or top-dose-only effect; inactive means no such curve, though single readings can be large or run the other way; tested in mouse RAW 264.7 cells; further: potency means the concentration at half of the fitted maximal effect; on the % scale 0 is the no-effect control and ±100 the full control effect; nearly all actives have a fitted effect of over 55% in size
MCF10A rerep: inducers of DNA re-replication in MCF 10A breast cells; 2.9% of 350,000 active; MCF 10A DNA re-replication, Hoechst nuclear intensity, 48 h; AID 624296; Potency, µM (highest dose often 46.1 µM), for inactives: top-dose activity, positive = re-replication, most hits filed as activators; further: potency means the concentration at half of the fitted maximal effect; % of control where 0% means no effect; nearly all actives have a fitted effect of over 50% in size
* hit, by the source's call; u = inconclusive; x = no result shown. Unless noted, the call rests on the fitted dose curve; in most records, active means well fitted activation curve with a large enough effect; inconclusive means small, poorly fitted or top-dose-only effect; inactive means no such curve, though single readings can be large or run the other way.

SMILES	SW480 rereplic	Giardia kill	uPA surface inh	MCF10A rerep
CC1(C)C2CCC(C2)C1(C)NC(=O)CNC1CCCCC1 (centres undefined)	-7%	16	-4%	2%
CCN1CCN(c2cc(C(C)(C)C)nc3c(-c4ccccc4)c(C)nn23)CC1	6.5µM*	0	x	u
COc1cc(C(=O)Nc2ccc3c(c2)Cc2ccccc2-3)cc(OC)c1OC	-2%	1	u	8.2µM*
Cc1cc(C)c2cc(C#N)c(N3CCCN(C(=O)c4cnccn4)CC3)nc2c1	2%	1	-5%	21µM*
Cc1cc2nc(-c3ccc[nH]c3=O)[nH]c2cc1C	17%	-94*	0.89µM*	16%
CC[C@]12c3[nH]c4cc(-c5ccco5)ccc4c3CCN1C(=O)[C@@H](CC(=O)NCCN1CCOCC1)C[C@@H]2C(=O)N1CCN(C(=O)C2CC2)CC1	-36%	-14	5%	1%
O=C(NCCN1CCOCC1)c1ccncc1	1%	-3	-3%	-1%
CCOC(=O)Cc1csc(SCC(=O)Nc2oc(C)c3c(C)n[nH]c(=O)c23)n1	13%	-30	4%	9%
CCSc1nnc(SCC(=O)Nc2cc(C)on2)s1	-11%	17	7%	7%
CCOC(=O)c1c(NC(=O)CCS(=O)(=O)c2ccccc2)sc2c1CC(C)(C)NC2(C)C	u	-16	-7%	18µM*
O=C(NCC(c1cccs1)N1CCOCC1)c1cc(S(=O)(=O)N2CCOCC2)ccc1F (centres undefined)	3.3µM*	-16	1%	22%
COC(=O)c1cnc(Oc2ccc(NC(=O)NC(=O)c3c(OC)cccc3OC)cc2)cc1C(F)(F)F	2.6µM*	-28	-9%	0.82µM*
O=c1[nH]cc(C#Cc2ccccc2)c2ncncc12	x	16	x	x
COc1ccc(C(=O)NC(=S)Nc2cccc(Cl)c2N2CCOCC2)cc1[N+](=O)[O-]	7.3µM*	5	x	-4%
S=C(Nc1ccc(Oc2ccccc2)cc1)NC1CCCCCC1	2%	14	10%	15µM*
O=c1[nH]c2ccccc2nc1/C=C(\O)C1CC1	-5%	-9	-11%	8%
Cc1nnc2ccc(-c3ccc(NS(=O)(=O)c4ccc(F)cc4F)cc3)nn12	-16%	7	-8%	u
S=c1[nH]nc(C2CCCCC2)n1/N=C/c1ccccc1Cl	-1%	14	-4%	u
Cc1c(NC(=O)COC(=O)C23CC4CC(CC(O)(C4)C2)C3)c(=O)n(-c2ccccc2)n1C	-10%	26	4%	-3%
Cc1ccc(S(=O)(=O)N(CC(=O)Nc2ccccc2C(=O)O)c2cccc(Cl)c2C)cc1	x	-10	3%	16µM*
CCc1c(C)sc(NC(=O)/C=C/C(=O)O)c1C(N)=O	-4%	-29	0%	-1%
CCOc1ccc(Cn2nnc(-c3ccc(S(C)(=O)=O)cc3)n2)cc1OCC	-7%	1	10%	3%
CCOC(=O)N1CCN(C(=O)c2cc(-c3ccc(OCC)cc3)nc3ccccc23)CC1	4.6µM*	u	x	3.7µM*
O=C(Nc1nnc(-c2ccccc2)o1)c1nc2ccccc2s1	-4%	-2	-1%	23µM*
COc1ccc2sc(-c3ccc(S(C)(=O)=O)cc3)c(C#CCO)c2c1	1%	-4	-4%	u
SMILES	SW480 rereplic	Giardia kill	uPA surface inh	MCF10A rerep
O=C(Cn1ncc(Cl)c(Cl)c1=O)NC1CCS(=O)(=O)C1 (centres undefined)	u	u	-20%	u
COc1ccc(C(=O)Nc2ccc3ccccc3c2)cc1OC	-1%	-9	5%	11%
O=C(O)CN1C(=O)c2ccc(C(=O)c3ccccc3)cc2C1=O	-4%	-25	2%	0%
Nc1nn(-c2ccccc2)c(N)c1N=Nc1ccccc1F	10µM*	-7	-7%	8.2µM*
Cc1ccc(C)c(Sc2ccc(NC(=O)CCl)cc2)c1	26%	u	u	u
CC1(C)Cc2c(c(-c3ccco3)nc3sc4c(NCC5CCCO5)ncnc4c23)CO1 (centres undefined)	u	57	-8%	23µM*
OC(COc1ccc(OCC(O)CN2CCCCCC2)cc1)CN1CCCCCC1 (centres undefined)	-8%	-11	8%	-3%
O=C(N/N=C(\CC(=O)c1cccs1)C(F)(F)F)c1ccncc1	7.3µM*	-1	-16%	u
CN1C2C=C3C(C#N)=C(N)C(C#N)(C#N)[C@H](c4c(F)cccc4F)[C@H]3C1CC2 (some centres undefined)	-4%	6	-15%	1%
Cn1cc(Br)c(C(=O)NN2C(=O)C3C(C2=O)C2C=CC3C23CC3)n1 (centres undefined)	2%	19	13%	0.73µM*
CCOc1ccc(-c2cc(C(=O)N/N=C/c3cccnc3)c3ccccc3n2)cc1	7.3µM*	-14	-7%	2.9µM*
O=C(c1ccc2nc(-c3ccco3)c(-c3ccco3)nc2c1)N1CCN(c2ccccc2)CC1	u	-2	x	16µM*
